LMNA splice mod – LMNA splicing modulation; HeLa LMNA splicing GFP/RFP minigene ratio, 48 h; Potency, µM (highest dose often 46.1 µM), inactives show at the top dose ratio change, negative = inhibition, hits mostly inhibitors; 200,000 compounds, 0.01% hits; AID 1487; active means well fitted inhibition curve with a large enough effect in the signal ratio, with a control signal flat, not every such curve was filed as active; inconclusive means small, poorly fitted or top-dose-only effect, or effect the other way, or a change in a side signal; the % refers to the signal ratio
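S3 HeLa cells stably expressing lamin A-EGFP splicing minigene plus DsRed2, 600 cells/well, 48 h compound exposure at 37C. Laser-scanning cytometry; analysed as GFP (500-530 nm)/RFP (575-640 nm) total intensity ratio; 0.5% DMSO vehicle.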
N370S GC – N370S glucocerebrosidase modulation, Gaucher chaperone candidate; P04062; N370S GC spleen homogenate, 4MU-glucoside fluorescence; Potency, µM (titrated, usually from 59.4 µM), for the others: top-dose activity change, negative = inhibition, actives largely listed as inhibitors; 330,000 compounds, 0.092% hits;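 further: 0% = full enzyme activity and -100% = no enzyme basal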
aGlu spleen mod – inhibitors or activators of human alpha-glucosidase in spleen homogenate | P10253 | human spleen homogenate, 4-MU-alpha-glucoside fluorescence | Potency, µM (titrated, usually from 79.9 µM), for inactives: top-dose activity change, negative = inhibition, actives largely listed as inhibitors | 240,000 compounds, 0.006% hits | AID 2112;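 further: 0% = enzyme with vehicle and -100% = no enzyme basal signal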
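Enzyme source: human spleen homogenate, 1 ug/well. Buffer 50 mM citric acid/K phosphate pH 5.0, 0.01% Tween-20. 4-MU-alpha-glucoside 1 mM; 37 C x 40 min; NaOH/glycine stop; fluorescence.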
Luc counter – counter-screen: inhibitors of Kinase-Glo firefly luciferase. Q27757. Kinase-Glo luciferase, ATP luminescence, 8 min. Potency, µM (series often up to 38.3 µM), for the others: top-dose activity change, negative = inhibition, usual class: inhibitors. 200,000 compounds, 0.28% hits. AID 1379; further: nearly all actives have a fitted effect of over 60% in size
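Recombinant Kinase-Glo luciferase, 10 uM ATP (linear range), luciferin; imidazole pH 7.2 / KCl / MgCl2 / Tween / BSA buffer; 8 min RT; luminescence.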
GAA glycogen mod – inhibitors or activators of human alpha-glucosidase glycogen cleavage; P10253; recombinant GAA, glycogen substrate, Amplex Red glucose oxidase fluorescence; Potency, µM (highest dose often 76.4 µM), for the others: top-dose activity change, negative = inhibition, hits mostly inhibitors; 300,000 compounds, 0.38% hits; AID 2100;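 further: 0% = full enzyme reaction and -100% = no-enzyme basal signal; the screen sought inhibitors and activators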
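qHTS, 1536-well; enzyme 4 nM final; cpd up to 77 uM; substrate bovine liver glycogen 30 ug; 50 mM citrate/phosphate pH 5.0, 0.01% Tween-20; 37 C, 40 min; Amplex Red detection 45 min RT; Hill fit → AC50.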
GAA inhib – alpha-glucosidase (human) inhibition; P10253; purified human GAA, 4-MU-alpha-glucoside fluorescence; Potency, µM (series often up to 76.9 µM), without a hit: top-dose activity change, negative = inhibition, most hits filed as inhibitors; 200,000 compounds, 0.005% hits; AID 1466;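 further: plate controls were uninhibited enzyme wells for no effect and no-enzyme background for full effect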
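Fluorescence at Ex 365/Em 440 nm from 4-methylumbelliferone reported enzyme activity after 20 min at room temperature. Reactions used 4 nM enzyme and 400 uM substrate at pH 5.0; curves fitted with the Hill equation.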
An asterisk follows results filed as active; ? = inconclusive; . = no result shown; [ ] = remark or other dose. Rows were chosen to be rich in hits. Some 0.52% of all compounds tested hit in one or more screens of this group. Unless noted, the call rests on the fitted dose curve; in most records, active means well fitted curve in the direction sought with a large enough effect; inconclusive means small, poorly fitted or top-dose-only effect, or another doubt; inactive means no such curve, though single readings can be large; an effect the other way counts as inactive or inconclusive. Unless noted, on the % scale 0 is the no-effect control and ±100 the full control effect; potency means the concentration at half of the fitted maximal effect.

SMILES	LMNA splice mod	N370S GC	aGlu spleen mod	Luc counter	GAA glycogen mod	GAA inhib
CCOC(=O)c1c(O)[nH]c(=O)c(CC)c1C	.	.	.	-2%[7.66 µM]	.	.
O=C(O)c1ccc(N=C2SCC(=O)N2Cc2ccccc2)cc1	?	-9%	4%	-5%	14%	12%
Cc1c(N=Cc2c(O)n(C)c(=O)c3ccccc23)c(=O)n(-c2ccccc2)n1C	-4%	2%	-6%	4%	-12%	?
Cc1cc(NC(=O)c2cccs2)ncc1NC(=O)c1cccc(F)c1	.	3%	3%	-10%	-1%	10%
CN(C)c1ccc(N=Cc2ccco2)cc1	?	14%	9%	11µM*	?	3%
Cn1c(N=Nc2ccc(N3CCOCC3)cc2)[n+](C)c2ccccc21	1%[46 µM]	-18%	-4%	13µM*	-19%	?
CCC1(c2ccc(O)cc2)NC(=O)N(C)C1=O (stereo unspecified)	.	-3%	-1%	.	.	.
S=C(NCCCNC(=S)Nc1ccccc1)Nc1ccccc1	-2%	18%	2%	1%	-15%	0%
COc1ccccc1CNC(=O)c1cnc(N(C)C)nc1	-3%[46 µM]	.	.	.	.	.
C=CCC(C)(O)c1ccsc1 (stereo unspecified)	.	-4%	-9%	-1%	.	.
CCOc1cc(CNCCc2ccc(S(N)(=O)=O)cc2)ccc1OCc1ccccc1	10%	6.3µM*	-1%	-6%	2%	?
CCOC(=O)C(C(C)=O)c1c(Br)c(O)c(O)c2c(C(=O)c3ccc(C)cc3)coc12 (stereo unspecified)	?	1%	-13%	-5%	32µM*	-10%
O=C(N/N=C/c1cccc(O)c1)N/N=C/c1cccc(O)c1	.	-9%	.	.	-8%	.
Nc1c(N)c2ccccc2oc1=O	7%	-7%	-5%	4%	7.1µM*	-13%
COc1ccc(NC(=O)C(C)N2Cc3ccccc3C2=O)cc1OC (stereo unspecified)	7%[46 µM]	.	.	.	-5%[76.3 µM]	.
CN1CCN(S(=O)(=O)c2cccc(C(=O)Nc3sc4c(c3-c3nc5ccccc5[nH]3)CCCC4)c2)CC1	?	11µM*	-11%	-6%	-3%	-2%
COc1ccc(-c2n(CC(=O)OC3CC(C)CCC3C(C)C)c3ccccc3[n+]2C)cc1 (stereo unspecified)	.	7%	-5%	3.5µM*	5%	?
O=c1c2ccccc2nc2c3ccccc3cnn12	.	17%	5%	-8%	-4%	2%
C=CCc1c(C)nc(-c2ccccc2)nc1N/N=C(\C)c1ccccc1	-5%	10µM*	-1%	1%	?	5%
O=c1[nH]cc(O)c(=O)[nH]1	35%[46 µM]	-1%	5%	.	5µM*	-1%
CCc1n[n+](CC(=O)c2ccccc2)c(N)s1	7%[46 µM]	4%	-9%	10µM*	5%	1%
COCCCNC(=S)N/N=C/c1ccc(O)cc1	2%[46 µM]	-18%	11%	.	32µM*	-1%
COc1cc(C2Nc3ccc4ncccc4c3C3=C2C(=O)CCC3)cc(OC)c1O (stereo unspecified)	?	-3%	-5%	5%	45µM*	-3%
CCOc1ccccc1CNc1ccc(O)cc1	.	5.6µM*	4%	0%	?	-4%
Oc1ccc(/C=N/Nc2ccc(Cl)nn2)cc1O	.	-7%	.	.	6.3µM*	.
CN(C(=O)c1ccc(OCC=C(c2ccccc2)c2ccccc2)cc1)c1ccccc1I	.	-2%	-10%	.	.	.
O=C(NC(=S)NNC(=O)c1cccs1)c1ccco1	0%	2%	-18%	-1%	28µM*	-6%
COc1ccccc1OC(C)C(=O)Nc1cccc(-c2nc3ccccc3o2)c1 (stereo unspecified)	-10%[46 µM]	.	.	.	-7%[76.3 µM]	.
O=C(NNC(=O)c1cccnc1)NC1CCCCC1	.	-7%	-1%	1%	-3%	2%
O=C(O)c1ccc(CN2C(=O)CSC2=S)cc1	?	2%	-7%	-2%	18µM*	-4%
